The record followed here is PubChem BioAssay (Tox21).

Calls of active or inactive are those of the source. The call rests on the fitted dose curve; in most records, active means well fitted curve in the direction sought with a large enough effect in the repeat runs; inconclusive means weak or mixed curves; inactive means flat fitted curve, though single readings scatter.

A short description of this assay: qHTS assay to test for compound auto fluorescence at 590 nm (red) in HepG2 cells (AID 720674). To be noted: HepG2 autofluorescence, red 540/590 nm, 1 h; series mostly up to 91.3 µM. The source says:
U.S. Tox21 Program National Center for Advancing Translational Sciences [NCATS] NIH Chemical Genomics Center [NCGC] U.S. Environmental Protection Agency [EPA] National Institutes of Environmental Health Sciences [NIEHS] National Toxicology Program [NTP] U.S. Food and Drug Administration [FDA] Tox21 Assay Overview: Compound auto fluorescence often interferes with screening of the compound library against various biological targets and signaling pathways. Some of these compounds may have fluorophoric properties. Such properties may interfere with the assay outputs resulting in false positives and/or negatives. To decrease such complications and ensure the compound activities are relevant in terms of biological response, the Tox21 10K compound library was screened for auto fluorescence. From the fluorophores used as reporter signals in our screening assays, the auto fluorescence equivalencies of compounds against three fluorophores have been evaluated: Triamterene, Fluorescein and Rose Bengal sodium for blue, green and red fluorescence, respectively. The fluorescence intensities were measured using Excitation/Emission wavelengths at 405/460nm, 485/535nm and 540/590nm for blue, green and red labels, respectively. This assay includes the red fluorescence data.
Tox21 Assay Protocol Summary: 2,000 HepG2 cells in 5 uL of culture medium (MEM containing 10% FBS) per well were dispensed into black wall/clear bottom 1536-well plates using a Multidrop Combi Dispenser (ThermoFisher Scientific, Waltham, MA). The assay plates were incubated overnight at 37 C to allow cell attachment to the well bottom, followed by the transfer of 23 nL compound or DMSO vehicle by a pintool work station (Kalypsys , San Diego, CA). After the assay plates were incubated for 1 hr at 37 C and 5% CO2, fluorescence intensities in the assay plates were measured by an Envision (PerkinElmer, Shelton, CT) plate reader using three labels for measuring blue, green and red fluorescence at […] 460, 535 and 590 nm respectively.
Regarding `Nc1ccc(N=Nc2ccccc2)c(N)n1`, the call was inactive.

As for `C=C(C)OC(C)=O`, the result was inactive. Turning to `CC(C)(C)NCC(O)c1ccc(O)c(CO)c1` (stereo not given), the compound was classed as inactive.

As to `COC1=CC(=O)C[C@@H](C)[C@]12Oc1c(Cl)c(OC)cc(OC)c1C2=O`, the result was inactive.

As to `C[C@]12C=CC(=O)C=C1CC[C@@H]1[C@@H]2C(=O)C[C@@]2(C)[C@H]1CC[C@]2(O)C(=O)CO`, the compound was called inactive. In the case of `N[C@@H](Cc1c[nH]c2ccccc12)C(=O)O`, the result was inactive. `COc1cc(C=O)ccc1O`: the compound was classed as inactive.

Regarding `COC(=O)c1ccc(O)cc1`, the result was inactive. Regarding `COc1ccc(C(=O)c2ccccc2)c(O)c1`, the compound was called inactive. Turning to `C=CC(=O)NC(C)(C)CS(=O)(=O)O`, the compound was called inactive. Turning to `C[C@]12C[C@H](O)[C@H]3[C@@H](CCC4=CC(=O)CC[C@@]43C)[C@@H]1CC[C@@H]2C(=O)CO`, the result was inactive.

Regarding `CCCCCCCCCCCCCC(=O)OC(C)C`, the compound was classed as inactive. On to `CCCCNC(=O)NS(=O)(=O)c1ccc(N)cc1`, for which the outcome was inactive. The value for `CCOC(=O)C(C)(C)Oc1ccc(Cl)cc1` was “inactive”; that for `O=[N+]([O-])c1ccc(O)cc1` was “inactive”. For `C1CNCCN1`, the compound was called inactive.

On to `NC(=O)NO`, for which the call was inactive. The value for `CC(=O)/C=C/C1=C(C)CCCC1(C)C` was “inactive”; that for `Cn1cnc2c1c(=O)[nH]c(=O)n2C` was “inactive”. Next, `CC(C)Cc1ccc(C(C)C(=O)O)cc1` (stereo not given): “inactive”; `CC1=C(/C=C/C(C)=C/C=C/C(C)=C/C(=O)O)C(C)(C)CCC1`: “inactive”; `COC(=O)c1ccc(C=O)cc1`: “inactive”. As to `CCN1CCCC1=O`, the result was inactive. Next, `CN(C)C=O`: “inactive”; `NC(=O)OCC(COC(N)=O)c1ccccc1`: “inactive”; `C[C@]12CC[C@@H]3c4ccc(O)cc4CC[C@H]3[C@@H]1CCC2=O`: “inactive”. The value for `O=C(OCc1ccccc1)c1ccccc1` was “inactive”. The value for `CC(C)=CCC/C(C)=C/CO` was “inactive”.

In the case of `COCCOCCOC`, the result was inactive. For `CCc1cc(C(N)=S)ccn1`, the outcome was inactive. The value for `Oc1cccc(O)c1` was “inactive”; that for `Cc1cnc(NC(=O)C2=C(O)c3ccccc3S(=O)(=O)N2C)s1` was “inactive”.

Take `COC(=O)C1CCC(C(=O)OC)CC1` (stereo not given): the outcome was inactive. Turning to `C/C=C/c1ccc(O)c(OC)c1`, the outcome was inactive. Turning to `C#C[C@]1(O)CC[C@H]2[C@@H]3CCC4=CC(=O)CC[C@@H]4[C@H]3CC[C@@]21CC`, the result was inactive. For `CC1(C)O[C@@H]2[C@@H](CO[C@@]3(COS(N)(=O)=O)OC(C)(C)O[C@@H]23)O1`, the outcome was inactive.

As to `COCC(C)N` (stereo not given), the compound was classed as inactive. With `O=C1CCCCCN1`, the compound was classed as inactive. With `CCN(CC)CCOC(=O)c1ccc(N)cc1`, the compound was classed as inactive. Next, `NC(N)=NC(N)=NCCc1ccccc1`: “inactive”.
